These results are taken from PubChem BioAssay (Tox21).

Structures are written as SMILES. Results filed as inconclusive are left out. Entries that show only a call come without a potency. A number with no mark means an inactive call. Calls of active or inactive are those of the source. Calls follow the shape of the dose curve; as a rule, active = well fitted curve in the direction sought with a large enough effect in the repeat runs; inconclusive = weak or mixed curves; inactive = no such curve, though single readings can be large; an effect the other way counts as inactive or inconclusive.

A short description of one assay: A CellTox Green Cytotoxicity Assay to monitor cytotoxicity in HepG2 cells - 40 hour (AID 1224879). Also: nearly all actives have a fitted effect of over 40% in size. Also: potency is read from the fitted curve at half-maximal effect. As to conditions: CellTox Green fluorescence; series mostly up to 76.8 µM. In outline:
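Real-time, homogeneous cytotoxicity readout: dead-cell DNA staining by CellTox Green in HepG2 monolayers, fluorescence measured at timed intervals up to 40 h of continuous compound exposure.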
For `CN(Cc1ccc(C(C)(C)C)cc1)Cc1cccc2ccccc12`, the Potency entry is “inactive”.
Still for that read-out and setting: the figure for `COc1ccc(-c2nc3ccc(C4=NNC(=O)CC4C)cc3[nH]2)cc1` (stereo not drawn) is 21.3 µM (active); for `CN1CCC(=C2c3ccccc3Sc3ccccc32)CC1` it is 23.9 µM (active); for `CCCCC(=O)OCC(=O)[C@H]1[C@H](C)C[C@H]2[C@@H]3C[C@H](F)C4=CC(=O)C=C[C@]4(C)[C@@]3(F)[C@@H](O)C[C@@]21C` it is “inactive”.
Same read-out and setting: the value for `Clc1ccc2c(c1)CCc1cccnc1C2=C1CCNCC1` was 23.9 µM (active); that for `CCn1cc(C(=O)O)c(=O)c2cnc(N3CCNCC3)nc21` was “inactive”.
As to `CCOc1ccc(N=Nc2ccc(/C=C/c3ccc(N=Nc4ccc(OCC)cc4)cc3S(=O)(=O)O)c(S(=O)(=O)O)c2)cc1`, the Potency entry is “inactive”.
Consider `COc1cc(C(=O)OCCCN2CCCN(CCCOC(=O)c3cc(OC)c(OC)c(OC)c3)CC2)cc(OC)c1OC`, for which the Potency was 23.9 µM (active).
With `NS(=O)(=O)c1ccc(N2CCCCS2(=O)=O)cc1`, the Potency result was “inactive”.
Still for that read-out and setting: the entry for `CCCCCCCC/C=C\CCCCCCCC(=O)OCC` is “inactive”; for `Nc1cc(C(=O)O)c(O)c(S(=O)(=O)O)c1` it is “inactive”.
Consider `C/C=C/C(=O)CC`, for which the cytotoxicity increase was -0.322% [at 15.8 µM].
In the case of `CCN(CC)CCNC(=O)c1cc(Br)c(N)cc1OC`, the Potency result is “inactive”.
In the case of `O=C(O)C(S)C(S)C(=O)O` (stereo not drawn), the Potency result is “inactive”.
The same measure, in the same setting: the entry for `O=[N+]([O-])c1ccc2[nH]ncc2c1` is “inactive”; for `CCCCCCCCCCO[C@@H]1O[C@H](CO)[C@@H](O)[C@H](O)[C@H]1O` it is “inactive”.
With `CN(C)c1ccc(/C=C/c2ccc([N+](=O)[O-])cc2)cc1`, the cytotoxicity increase was 16.3% [at 6.97 µM].
Turning to `C[N+]1(C)CCC(OC(=O)C(O)(c2ccccc2)C2CCCC2)C1` (stereo not drawn), the Potency entry was “inactive”.
For `CCO[Si](CCCCl)(OCC)OCC`, the Potency entry is “inactive”.
Still for that read-out and setting: the value for `Nc1ncn([C@H]2C[C@H](O)[C@@H](CO)O2)c(=O)n1` was “inactive”; that for `O=C1OC(=O)C2C3C=CC(C3)C12` (stereo not drawn) was “inactive”; that for `CCCCCCCCO[C@@H]1O[C@H](CO)[C@@H](O)[C@H](O)[C@H]1O` was “inactive”.
On to `C/C(=C(\CCOP(=O)(O)O)SC(=O)c1ccccc1)N(C=O)Cc1cnc(C)nc1N`, for which the cytotoxicity increase is -0.293% [at 6.97 µM].
Take `CCN(CC)CCOC(=O)C(c1ccccc1)C1CCCCC1` (stereo not drawn): the Potency is 21.3 µM (active).
On the same count and under the same terms, the value for `CCCCOC(=O)CCCCCCCC(=O)OCCCC` was “inactive”; that for `CN1C[C@H]2c3ccccc3Oc3ccc(Cl)cc3[C@@H]2C1` was 26.8 µM (active).
Regarding `O=C(O)c1ccccc1Cl`, the Potency result was “inactive”.
On the same count and under the same terms, the value for `Cc1cc(N)c2cc(NC(=O)Nc3ccc4nc(C)cc(N)c4c3)ccc2n1` was “inactive”; that for `O=C1CCC(=O)O1` was “inactive”.
With `O=C(NCCO[N+](=O)[O-])c1cccnc1`, the Potency result is “inactive”.
The same measure, in the same setting: the value for `CCN(CC)CCOC(=O)C(Cc1cccc2ccccc12)CC1CCCO1` (stereo not drawn) was “inactive”; that for `C[C@H](CCC(=O)O)[C@H]1CC[C@H]2[C@@H]3CC[C@@H]4C[C@H](O)CC[C@]4(C)[C@H]3C[C@H](O)[C@]12C` was “inactive”; that for `CCc1cc(C2=C(C(=O)O)N(c3ccccc3C(F)(F)F)S(=O)(=O)c3ccccc32)cc2c1OCO2` was “inactive”.

The next assay can be described thus: qHTS RealTime-Glo MT Cell Viability Assay in HEK293 cells - 0 hour (AID 1224880). Also: top concentration of the series differs between compounds; nearly all actives have a fitted effect of over 45% in size. As to conditions: RealTime-Glo luminescence; series mostly up to 76.8 µM. In outline: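 Nonlytic bioluminescent viability monitoring. HEK293 at 600 cells/well with reagent; 5 h settle; compound transfer by pintool; plates held at 37 C and read at set time points.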
For orientation: Quantitative high-throughput screening tests each substance at several concentrations.
With `CN(Cc1ccc(C(C)(C)C)cc1)Cc1cccc2ccccc12`, the Potency entry is “inactive”.
Same read-out and setting: the entry for `COc1ccc(-c2nc3ccc(C4=NNC(=O)CC4C)cc3[nH]2)cc1` (stereo not drawn) is “inactive”; for `CCn1cc(C(=O)O)c(=O)c2cnc(N3CCNCC3)nc21` it is “inactive”; for `CCOc1ccc(N=Nc2ccc(/C=C/c3ccc(N=Nc4ccc(OCC)cc4)cc3S(=O)(=O)O)c(S(=O)(=O)O)c2)cc1` it is “inactive”.
The same measure, in the same setting: the value for `COc1cc(C(=O)OCCCN2CCCN(CCCOC(=O)c3cc(OC)c(OC)c(OC)c3)CC2)cc(OC)c1OC` was “inactive”; that for `NS(=O)(=O)c1ccc(N2CCCCS2(=O)=O)cc1` was “inactive”.
On the same count and under the same terms, the entry for `CCCCCCCC/C=C\CCCCCCCC(=O)OCC` is “inactive”.
Regarding `ClCCOCCOCCCl`, the Potency result is “inactive”.
For `CCN(CC)CCNC(=O)c1cc(Br)c(N)cc1OC`, the Potency result is “inactive”.
The same measure, in the same setting: the entry for `O=C(O)C(S)C(S)C(=O)O` (stereo not drawn) is “inactive”; for `O=[N+]([O-])c1ccc2[nH]ncc2c1` it is “inactive”.
On the same count and under the same terms, the value for `CCCCCCCCCCO[C@@H]1O[C@H](CO)[C@@H](O)[C@H](O)[C@H]1O` was “inactive”.
Same read-out and setting: the value for `CCCCCCCCCCCCCCCCCCOS(=O)(=O)O` was “inactive”.
Turning to `CN(C)c1ccc(/C=C/c2ccc([N+](=O)[O-])cc2)cc1`, the activity change, negative = cytotoxicity is -5.79% [at 6.97 µM].
As for `C[N+]1(C)CCC(OC(=O)C(O)(c2ccccc2)C2CCCC2)C1` (stereo not drawn), the Potency result is “inactive”.
Consider `Nc1ncn([C@H]2C[C@H](O)[C@@H](CO)O2)c(=O)n1`, for which the Potency entry is “inactive”.
With `O=C1OC(=O)C2C3C=CC(C3)C12` (stereo not drawn), the Potency result was “inactive”.
On to `C/C(=C(\CCOP(=O)(O)O)SC(=O)c1ccccc1)N(C=O)Cc1cnc(C)nc1N`, for which the activity change, negative = cytotoxicity was 2.7% [at 6.97 µM].
With `CCN(CC)CCOC(=O)C(c1ccccc1)C1CCCCC1` (stereo not drawn), the Potency result was “inactive”.
On the same count and under the same terms, the entry for `CCCCOC(=O)CCCCCCCC(=O)OCCCC` is “inactive”.
As for `O=C(O)c1ccccc1Cl`, the Potency entry was “inactive”.
On the same count and under the same terms, the value for `Cc1cc(N)c2cc(NC(=O)Nc3ccc4nc(C)cc(N)c4c3)ccc2n1` was “inactive”; that for `O=C1CCC(=O)O1` was “inactive”.
Still for that read-out and setting: the entry for `O=C(NCCO[N+](=O)[O-])c1cccnc1` is “inactive”; for `C[C@H](CCC(=O)O)[C@H]1CC[C@H]2[C@@H]3CC[C@@H]4C[C@H](O)CC[C@]4(C)[C@H]3C[C@H](O)[C@]12C` it is “inactive”.
